High-throughput results (PubChem BioAssay)
LYPLA1 inh = LYPLA1 inhibitors, primary screen, counter-screen for PME1 inhibitor project, biochemical, fluorescence polarization, FP-Rh probe ABPP | AID 2174, 2009 | recombinant LYPLA1 | inhibition, % at 5.9 µM | Acyl-protein thioesterase 1 (Homo sapiens), O75608 | 320,000 compounds, 0.16% hits;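 active means inhibition above the mean of all tested compounds plus 3 SD, set per campaign, cut at about 14% in these data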;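 further: inhibitors block serine hydrolase probe labeling of LYPLA1 so polarization falls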
Hck-Nef inh = inhibitors of Nef-activated human Hck kinase, primary screen, biochemical, Z-Lyte FRET, 384-well, Hck-YEEI; AID 463187, 2010; Recombinant Hck-YEEI plus Nef, Z-Lyte FRET kinase assay; 220,000 compounds, 0.68% hits; Tyrosine-protein kinase HCK (Homo sapiens), P08631; inhibition, % at 20 µM;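 active means Hck-Nef kinase inhibition above about 50%, limit read from the data; inactive means inhibition below that limit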
LYPLA2 inh = LYPLA2 inhibitors, primary screen, counter-screen for PME1 inhibitor project, biochemical, fluorescence polarization, FP-Rh probe ABPP; recombinant LYPLA2; inhibition, % at 5.9 µM; 320,000 compounds, 0.38% hits; AID 2177, 2009;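 active means inhibition above the screen-wide mean plus 3 SD, limit set per campaign, cut at about 26% in these data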
p97 inhibitor = inhibitors of human p97 ATPase, primary screen, biochemical; inhibition, % at 8 µM; AID 1481, 2009; 220,000 compounds, 0.42% hits; recombinant p97 ATPase, Kinase-Glo ATP luminescence, 3 h; Transitional endoplasmic reticulum ATPase (Homo sapiens), P55072; in the data active means inhibition above about 15%
Target sequence (P55072 whole entry, looked up): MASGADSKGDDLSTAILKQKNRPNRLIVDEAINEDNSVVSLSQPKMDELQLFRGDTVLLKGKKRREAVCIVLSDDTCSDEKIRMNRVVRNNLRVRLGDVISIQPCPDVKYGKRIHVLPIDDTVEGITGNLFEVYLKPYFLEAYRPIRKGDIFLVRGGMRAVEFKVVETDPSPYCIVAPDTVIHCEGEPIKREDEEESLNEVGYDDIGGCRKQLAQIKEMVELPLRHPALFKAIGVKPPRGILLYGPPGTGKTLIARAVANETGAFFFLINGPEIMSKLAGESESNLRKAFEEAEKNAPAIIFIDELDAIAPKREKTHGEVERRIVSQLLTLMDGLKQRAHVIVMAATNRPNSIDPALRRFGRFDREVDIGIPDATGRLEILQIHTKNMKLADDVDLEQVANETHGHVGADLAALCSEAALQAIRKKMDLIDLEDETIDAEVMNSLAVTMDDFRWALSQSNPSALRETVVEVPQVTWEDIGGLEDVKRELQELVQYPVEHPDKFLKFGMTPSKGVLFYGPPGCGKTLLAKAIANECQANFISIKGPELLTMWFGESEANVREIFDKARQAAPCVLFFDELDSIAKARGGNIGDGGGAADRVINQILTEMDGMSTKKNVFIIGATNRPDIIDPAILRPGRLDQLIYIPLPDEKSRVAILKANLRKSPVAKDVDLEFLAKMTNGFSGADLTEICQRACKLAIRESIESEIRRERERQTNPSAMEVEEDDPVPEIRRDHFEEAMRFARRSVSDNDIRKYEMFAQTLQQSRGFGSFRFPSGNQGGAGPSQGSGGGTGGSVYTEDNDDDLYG
Rin1 Abl inh = inhibitors of Rin1-Abl protein binding, primary screen, biochemical, TR-FRET. Tyrosine-protein kinase ABL1 (Homo sapiens) + Ras and Rab interactor 1 (Homo sapiens), …. 360,000 compounds, 0.4% hits. inhibition, % at 7.35 µM; in the data active means inhibition above about 5%, passing the limit was not always enough
PREPL inhibitor = PREPL enzyme inhibitors, primary screen, biochemical, fluorescence polarization; inhibition, % at 5.96 µM; Prolyl endopeptidase-like (Homo sapiens), Q4J6C6; recombinant PREPL, fluorescence polarization activity-based probe; AID 2751, 2010; 320,000 compounds, 0.68% hits; in the data active means inhibition above about 43%
Rin1-Abl confirm = Rin1-Abl binding inhibitor retest, confirmation, biochemical, TR-FRET | purified proteins | inhibition, % at 7.35 µM | shares compounds with Rin1 Abl inh | 1,300 compounds, 49% hits
GFP quencher = GFP fluorescence inhibitors and quenchers, artefact control for Rin1-Abl interaction inhibitor project, biochemical; inhibition, % at 6.75 µM; inhibitors/quenchers counterscreen; 1,300 compounds, 8.5% hits; shares compounds with Rin1 Abl inh;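 further: ABL1-eGFP fusion protein alone without its partner RIN1-SBP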
GFP quench dose = GFP fluorescence inhibitors and quenchers, dose response, artefact control for Rin1-Abl interaction inhibitor project, biochemical. shares compounds with Rin1 Abl inh. GFP fluorescence interference/quenching counterscreen. IC50, µM. 230 tested, under 10 active; call rule not given here;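 further: ABL1-eGFP fusion protein alone without its RIN1 binding partner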
Hits are given with their value; ! = not active in a repeat. In the library only some 1.7% were active in any assay of this set; here they are far more common. Unless noted, no stated cut-off is given here; in the data, active means inhibition above about 6.5%; inactive means the rest.

Results for COCCC1CCCCN1C(=O)c1ccc(OC2CCN(C(C)=O)CC2)c(OC)c1 (stereo not given) ?
LYPLA1 inh: inactive; LYPLA2 inh: inactive; Rin1 Abl inh: 12.9; PREPL inhibitor: inactive; Rin1-Abl confirm: inactive; GFP quencher: inactive

What do the screens show for `CCC(=O)Nc1ccc(-c2nnc(SCC(=O)Nc3nccs3)n2C)cc1`?
LYPLA1 inh: inactive; Hck-Nef inh: inactive; LYPLA2 inh: inactive; p97 inhibitor: inactive; Rin1 Abl inh: 7.2; PREPL inhibitor: inactive; Rin1-Abl confirm: inactive; GFP quencher: inactive

Results for COc1ccc(Nc2nnc(SC(C(=O)Nc3cc(C)ccc3C)c3ccccc3)s2)cc1 (stereo not given) ?
LYPLA1 inh: inactive; Hck-Nef inh: inactive; LYPLA2 inh: inactive; p97 inhibitor: inactive; Rin1 Abl inh: inactive; PREPL inhibitor: inactive

What do the screens show for `O=C(Nc1ccn(CCCN2CCN(c3ncccn3)CC2)c(=O)n1)OCc1ccccc1`?
Rin1 Abl inh: 8.5; Rin1-Abl confirm: 10.6; GFP quencher: inactive

What do the screens show for `O=C1c2ccccc2C(=O)c2c1cccc2N1CCCC1`?
LYPLA1 inh: inactive; Hck-Nef inh: inactive; LYPLA2 inh: inactive; p97 inhibitor: inactive; Rin1 Abl inh: inactive; PREPL inhibitor: inactive

How did CN(C)C(=O)c1cccc(-c2csc(N3CCC(C(N)=O)CC3)n2)c1 do in these assays?
PREPL inhibitor: inactive

What do the screens show for `COc1cc(OC)c2c(c1O)OC(c1ccccc1)CC2=O` (stereo not given)?
LYPLA1 inh: inactive; Hck-Nef inh: inactive; LYPLA2 inh: inactive; p97 inhibitor: inactive; Rin1 Abl inh: 16.2; PREPL inhibitor: inactive; Rin1-Abl confirm: 9.2; GFP quencher: inactive

How did CC1CCN(C(=O)CNC(=O)CNS(=O)(=O)c2ccccc2)CC1 do in these assays?
LYPLA1 inh: inactive; LYPLA2 inh: inactive; Rin1 Abl inh: inactive; PREPL inhibitor: inactive

What do the screens show for `Oc1cccc(/C=N/NC(=S)NCCN2CCOCC2)c1O`?
LYPLA1 inh: inactive; Hck-Nef inh: inactive; LYPLA2 inh: inactive; p97 inhibitor: inactive; Rin1 Abl inh: 5.7; PREPL inhibitor: inactive; Rin1-Abl confirm: inactive; GFP quencher: inactive

Results for O=C(Nc1ccn(CCCN2CCN(Cc3ccc(F)cc3)CC2)c(=O)n1)OCc1ccccc1 ?
Rin1 Abl inh: 18.8; Rin1-Abl confirm: 19.5; GFP quencher: inactive; GFP quench dose: inactive

How did O=C(NC1(O)C(=O)c2ccccc2C1=O)c1ccccc1 do in these assays?
LYPLA1 inh: inactive; Hck-Nef inh: inactive; LYPLA2 inh: inactive; p97 inhibitor: inactive; Rin1 Abl inh: 27.6; PREPL inhibitor: inactive; Rin1-Abl confirm: 28.5; GFP quencher: inactive; GFP quench dose: inactive

Results for COc1ccc(CCNC(=O)CC(C)S(=O)(=O)c2ccc3c(c2)NC(=O)CO3)cc1OC (stereo not given) ?
LYPLA1 inh: inactive; LYPLA2 inh: inactive; Rin1 Abl inh: inactive; PREPL inhibitor: inactive

What do the screens show for `CC(=O)c1cccc(-c2ccnc3c2CC(C(=O)NCc2ccc(N4CCN(C)CC4)cc2)O3)c1` (stereo not given)?
Rin1 Abl inh: 25.2; Rin1-Abl confirm: 17.6; GFP quencher: inactive; GFP quench dose: inactive

Results for Cc1ccc(-c2nnc(SCC(=O)Nc3nccs3)n2N)cc1 ?
LYPLA1 inh: inactive; Hck-Nef inh: inactive; LYPLA2 inh: inactive; p97 inhibitor: inactive; Rin1 Abl inh: 8.0; PREPL inhibitor: inactive; Rin1-Abl confirm: 9.9; GFP quencher: inactive

How did CCCNC(=O)c1ccccc1SCc1c(C)noc1C do in these assays?
LYPLA1 inh: inactive; LYPLA2 inh: inactive; Rin1 Abl inh: inactive; PREPL inhibitor: inactive

How did Cc1cc(S(=O)(=O)N2CCOCC2)ccc1OCC(=O)Nc1ccc(F)c(Cl)c1 do in these assays?
LYPLA1 inh: inactive; LYPLA2 inh: inactive; Rin1 Abl inh: inactive; PREPL inhibitor: inactive

What do the screens show for `CCOC(=O)C1(CC2CC2)CCN(Cc2cn[nH]c2-c2ccccc2)CC1`?
LYPLA1 inh: inactive; Hck-Nef inh: inactive; LYPLA2 inh: inactive; p97 inhibitor: inactive; Rin1 Abl inh: inactive; PREPL inhibitor: inactive

What do the screens show for `Cc1cc(C(=O)N/N=C2\CCCc3ccccc32)c(C)o1`?
LYPLA1 inh: inactive; Hck-Nef inh: inactive; LYPLA2 inh: inactive; p97 inhibitor: inactive; Rin1 Abl inh: 11; PREPL inhibitor: inactive; Rin1-Abl confirm: inactive; GFP quencher: inactive

What do the screens show for `COc1ccc(/C=N\NC(=O)c2cc(O)c(O)c(O)c2)cc1COc1ccc(C(=O)OCC(C)C)cc1`?
LYPLA1 inh: inactive; LYPLA2 inh: inactive; Rin1 Abl inh: 15; PREPL inhibitor: inactive; Rin1-Abl confirm: 11; GFP quencher: inactive

How did COc1ccccc1CC(=O)Nc1ccccc1C(=O)O do in these assays?
LYPLA1 inh: inactive; Hck-Nef inh: inactive; LYPLA2 inh: inactive; p97 inhibitor: inactive; Rin1 Abl inh: inactive; PREPL inhibitor: inactive

How did Cc1cccc(-n2c(N)c(-c3nc4ccccc4n3C)c3nc4ccccc4nc32)c1 do in these assays?
LYPLA1 inh: inactive; Hck-Nef inh: inactive; LYPLA2 inh: inactive; p97 inhibitor: inactive; Rin1 Abl inh: 12.4; PREPL inhibitor: inactive; Rin1-Abl confirm: inactive; GFP quencher: inactive

What do the screens show for `CC(Oc1ccc(Cl)cc1Cl)C(=O)NNC(=O)c1cccnc1` (stereo not given)?
LYPLA1 inh: inactive; LYPLA2 inh: inactive; Rin1 Abl inh: 8.9; PREPL inhibitor: inactive; Rin1-Abl confirm: inactive; GFP quencher: inactive

What do the screens show for `CCNc1cc2c(cc1O)CCC1C2CCC2(C)C(O)CCC12` (stereo not given)?
Rin1 Abl inh: 12.5; Rin1-Abl confirm: inactive; GFP quencher: inactive

Results for O=c1[nH]c(/C=C\c2ccc(O)c(O)c2)nc(O)c1[N+](=O)[O-] ?
Rin1 Abl inh: 8.3; Rin1-Abl confirm: 8.2; GFP quencher: inactive

How did CC1CCN(C(=O)COC(=O)C2CCN(S(=O)(=O)c3ccc(Cl)c(C(F)(F)F)c3)CC2)CC1 do in these assays?
LYPLA1 inh: inactive; LYPLA2 inh: inactive; Rin1 Abl inh: inactive; PREPL inhibitor: inactive

What do the screens show for `O=C(CSc1ccccc1F)NCC(c1cccs1)N1CCOCC1` (stereo not given)?
Rin1 Abl inh: inactive; PREPL inhibitor: inactive
